Assay outcomes (PubChem BioAssay)
This is a sample that favours compounds with a hit; in the whole collection about 7% have one here.
GRIN3A LBD mod – NR3A (human) ligand-binding domain modulation; hit rate 2.5% among 340,000; AID 1259313; Tm shift relative to glycine control, % at 25 µM; NR3A LBD differential scanning fluorimetry, Tm shift; 0% = protein alone, 100% = glycine-bound protein;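 active means melting temperature shift of at least 10% of the positive control shift, at one fixed dose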
AHR activator – human AHR activation; P35869; AHR-responsive luciferase reporter cells, luminescence; activation, % at 5 µM; hit rate 2.5% among 320,000; in the data active means activation above about 47%
ADAM17 inh – inhibits human ADAM17 | recombinant ADAM17, EDANS/DABCYL FRET peptide cleavage | inhibition, % at 6.95 µM | hit rate 0.83% among 370,000 | AID 720648;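 active means inhibition above the mean of compounds lying between control limits plus 3 SD, set per campaign, cut at about 8.5% in these data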
Target sequence (P78536 215-824 limits assumed): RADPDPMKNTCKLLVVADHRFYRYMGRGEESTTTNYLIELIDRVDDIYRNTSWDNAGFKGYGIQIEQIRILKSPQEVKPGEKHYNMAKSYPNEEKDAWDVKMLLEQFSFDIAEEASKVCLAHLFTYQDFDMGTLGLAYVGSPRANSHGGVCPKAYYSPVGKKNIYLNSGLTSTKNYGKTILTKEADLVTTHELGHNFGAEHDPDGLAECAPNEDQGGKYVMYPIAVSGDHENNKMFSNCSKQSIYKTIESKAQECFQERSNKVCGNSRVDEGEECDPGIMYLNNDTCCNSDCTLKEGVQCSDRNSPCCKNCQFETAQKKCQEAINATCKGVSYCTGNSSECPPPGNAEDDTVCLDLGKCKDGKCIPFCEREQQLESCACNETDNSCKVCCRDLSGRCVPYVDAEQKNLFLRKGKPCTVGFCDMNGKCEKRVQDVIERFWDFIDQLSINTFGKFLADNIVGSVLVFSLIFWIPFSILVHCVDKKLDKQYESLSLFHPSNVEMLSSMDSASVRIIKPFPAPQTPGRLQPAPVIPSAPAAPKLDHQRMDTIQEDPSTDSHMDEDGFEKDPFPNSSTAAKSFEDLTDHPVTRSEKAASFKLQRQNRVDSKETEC
proKLK7 act – activators of human kallikrein-7 zymogen; purified proKLK7, EDANS-DABCYL substrate fluorescence; 100% is mature enzyme control, 0% vehicle; activation, % at 7 µM; P49862; hit rate 0.9% among 370,000;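 active means activation above the mean of all tested compounds plus 3 SD, computed per campaign excluding outliers beyond control limits, cut at about 13% in these data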
rCAG binder – molecules binding r(CAG) RNA repeats. r(CAG) RNA repeat, TO-PRO-1 dye displacement fluorescence. inhibition, % at 3 µM. hit rate 1.3% among 370,000;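 active means inhibition above the plate cutoff, the mean of all test compounds on that plate plus 3 SD, cut at about 35% in these data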;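 further: higher means more dye released from RNA so lower well fluorescence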
ADAM10 inh – inhibits human ADAM10; hit rate 0.62% among 370,000; O14672; recombinant ADAM10, EDANS/DABCYL FRET peptide cleavage, 3 h; inhibition, % at 7 µM;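 active means inhibition above a per-campaign cutoff equal to the mean of compounds falling between control-based bounds plus 3 SD, cut at about 20% in these data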
ADAM10 confirm – confirmation of inhibitors of human ADAM10 | hit rate 1% among 2,100 | shares compounds with ADAM10 inh | ADAM10 QFRET peptide cleavage, EDANS fluorescence | inhibition, % at 6.95 µM | AID 743208;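 active means inhibition above about 20% chosen separately for each screening run, limit read from the data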
ADAM17 ctr – ADAM17 inhibition, counter-screen for ADAM10 exosite hits. ADAM17 QFRET peptide cleavage, EDANS fluorescence. shares compounds with ADAM10 inh. hit rate 0.5% among 2,100. AID 743214. inhibition, % at 6.95 µM;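 active means mean triplicate inhibition above the solvent-only control wells' mean plus 3 SD, cut at about 12% in these data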
ADAM10 counter – inhibits human ADAM10 in ADAM17 exosite counter-screen. recombinant ADAM10, EDANS/DABCYL FRET peptide cleavage, 3 h. inhibition, % at 6.95 µM. shares compounds with ADAM17 inh. AID 743256. hit rate 47% among 2,900;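 active means mean inhibition over the triplicate runs exceeds the activity threshold set in the earlier primary screen, cut at about 20% in these data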
ADAM17 confirm – confirmation of inhibitors of human ADAM17 | AID 743257 | inhibition, % at 6.95 µM | recombinant ADAM17, EDANS/DABCYL QFRET peptide cleavage | shares compounds with ADAM17 inh | hit rate 65% among 2,900;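 active means mean inhibition across replicates above the hit cutoff set in the primary screen, cut at about 8.5% in these data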
A number is an active result; n = inactive; x = not tested or not shown.

SMILES	GRIN3A LBD mod	AHR activator	ADAM17 inh	proKLK7 act	rCAG binder	ADAM10 inh	ADAM10 confirm	ADAM17 ctr	ADAM10 counter	ADAM17 confirm
NNc1ncnc2scc(-c3ccc(Cl)cc3)c12	n	n	n	n	n	n	x	x	x	x
CN1CCN(S(=O)(=O)c2cccc(C(=O)NCCOc3ccccc3)c2)CC1	n	n	n	n	n	n	x	x	x	x
CC(C)C(=O)Nc1nnc(CSCc2ccccc2F)s1	n	n	n	n	n	n	x	x	x	x
CSc1ccccc1-c1nnc(-c2ccccc2)o1	n	n	n	n	n	n	x	x	x	x
CC(C)(C)NC(=O)C1c2ccccc2OCC(=O)N1Cc1ccccc1 (centres undefined)	x	x	n	n	n	n	x	x	x	x
S=C1Nc2ccccc2CS1	x	x	n	n	n	n	x	x	x	x
COc1cc(-c2nnc(COc3ccc4ccccc4c3)o2)cc(OC)c1OC	n	n	10	n	n	21	n	n	22	15
COc1ccccc1C=NNc1ccc([N+](=O)[O-])cn1	n	x	n	n	n	n	x	x	x	x
COc1ccc(/C=N/NC(=O)Cc2csc(Nc3cccc(C(F)(F)F)c3)n2)cc1C	21.7	n	12.6	n	n	28.0	n	n	33.2	20.2
O=C(NNC(=O)c1cc(-c2ccc(Cl)cc2)nc2ccccc12)c1csc(N2CCOCC2)n1	x	n	n	n	n	28.7	n	n	x	x
O=C(Nc1nc(Cc2ccccc2)c(-c2ccccc2)n1Cc1ccccc1)c1ccccc1	x	x	n	n	n	n	x	x	x	x
N#C/C(=C(/O)c1ccc(Cl)cc1)c1nc2ccccc2[nH]1	n	n	n	n	n	n	x	x	x	x
N=c1n(CCN2CCCCC2)c2ccccc2n1CC(=O)c1cccc([N+](=O)[O-])c1	n	n	n	n	n	n	x	x	x	x
COC(=O)[C@]12C[C@H](CC(=O)NCc3ccc(OC)c(OC)c3)C(=O)N(Cc3cccc4ccccc34)C1=C[C@H](C(C)(C)C)O[C@@H]2C	x	x	8.8	n	n	20	n	n	29	22
CN1CCS/C1=C\C=C1/SC(=S)N(CC(=O)O)C1=O	n	x	10.5	n	n	25.3	n	n	n	10.8
CC(C)C[C@H](NC(=O)c1[nH]cnc1C(=O)N[C@H](C)c1ccccc1)C(=O)OCc1ccccc1	n	n	13	n	n	27	n	n	46	21
COC(=O)[C@]12C[C@H](CC(=O)NCc3cccc(C(F)(F)F)c3)C(=O)N(Cc3ccco3)C1=C[C@H](COCc1ccccc1)O[C@@H]2C	x	x	n	n	n	n	x	x	x	x
CCOc1cc(/C=N/NC(=O)CNc2cccc(C)c2)ccc1OC(=O)c1ccccc1	n	n	12	n	n	25	n	n	33	16
Cc1sc(N)nc1-c1ccccc1	n	n	n	n	n	n	x	x	x	x
N#Cc1ccc(NC(=O)OC2CCC23CCC(c2ccccc2)CC3)cc1 (centres undefined)	x	x	n	n	n	n	x	x	x	x
CC(C)(C)OC(=O)N1CCC(N[C@@H](Cc2ccccc2)C(=O)NCCc2c[nH]c3ccccc23)(C(=O)NC2CCCCC2)CC1	x	x	10	x	x	24	n	n	34	19
CC(C)(C)c1ccc(S(=O)(=O)Nc2ccc(C(O)(C(F)(F)F)C(F)(F)F)cc2)cc1	x	x	27	n	n	62	n	n	54	31
COc1ccc(NS(=O)(=O)c2cc(C)ccc2OC)cc1OC	n	n	n	n	n	n	x	x	x	x
O=C(Oc1cccc(/C=N/Nc2nc(Nc3ccccc3)nc(N3CCOCC3)n2)c1)c1ccco1	n	n	8.8	n	n	22	n	n	41	23
COc1ccc(N=C2SC(CC(=O)Nc3ccccc3)C(=O)N2Cc2ccco2)cc1 (centres undefined)	n	n	9.3	n	n	28.4	n	n	20.5	13.8
SMILES	GRIN3A LBD mod	AHR activator	ADAM17 inh	proKLK7 act	rCAG binder	ADAM10 inh	ADAM10 confirm	ADAM17 ctr	ADAM10 counter	ADAM17 confirm
CCCCCCn1c(=O)n2n(c1=O)C[C@]1(OC(=O)NCc3ccccc3F)CN(S(=O)(=O)c3ccc(C)cc3)C[C@]1(O)C2	x	x	13.5	n	n	37.4	n	n	32.7	15.9
Oc1ccc(Cl)cc1-c1cc(-c2cccc(Br)c2)n[nH]1	30.6	n	10.4	n	n	24.9	n	n	31.3	17.5
CCC(NC(=O)c1oc2ccccc2c1COC)c1ccc(OC)cc1 (centres undefined)	n	n	n	n	n	n	x	x	x	x
CCCOc1c(Br)cc(C(=O)OCc2cc(=O)n3ccsc3n2)cc1OC	n	x	n	n	n	n	x	x	x	x
CCOc1ccc(NS(=O)(=O)c2ccc(OC)c(C)c2)cc1	n	n	n	n	n	n	x	x	x	x
COc1ccc(N2C(=O)N3[C@H](c4ccc(Br)cc4)[C@@H]4C(=O)N(C(C)(C)C)C(=O)[C@@H]4[C@]3(Cc3ccccc3)C2=O)cc1	n	n	n	n	n	23.9	n	n	x	x
COc1ccc(N(CC(O)Cn2c3ccccc3c3ccccc32)S(=O)(=O)c2ccccc2)cc1 (centres undefined)	n	54.7	13.1	n	n	31.3	191.1	41.1	n	12.4
Cc1ccccc1-n1c(SCC(=O)N/N=C/c2c(C)nn(-c3ccccc3)c2C)nc2ccccc2c1=O	20	n	11	n	n	21	n	n	33	16
O=C(NN1C(=O)C2C(c3ccccc3)C=CC(c3ccccc3)C2C1=O)c1cccc(Br)c1 (centres undefined)	20	n	n	n	n	21	n	n	x	x
Cc1cc(NCCCN(C)C)n2nc(-c3cccs3)cc2n1	n	n	n	n	n	n	x	x	x	x
O=C(CNC(=S)N(Cc1ccccc1)Cc1ccccc1F)NCCc1ccc(Cl)cc1	n	n	10	n	n	24	n	n	21	14
